The nature of assay [1]: qHTS assay to identify small molecule antagonists of the estrogen receptor alpha (ER-alpha) signaling pathway using the BG1 cell line in the presence of 0.1 nM 17-beta-estradiol - cell viability counter screen (AID 1259241). Also: nearly all actives have a fitted effect of over 40% in size. Also: potency is read from the fitted curve at half-maximal effect. In outline: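 Viability in VM7Luc4E2 cells after 22 hr compound exposure under 0.1 nM 17beta-estradiol stimulation, by CellTiter-Fluor.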
For orientation: Quantitative high-throughput screening tests each substance at several concentrations.

For assay [2], the target named is Estrogen receptor (Homo sapiens) (UniProt P03372). The experiment in a line: qHTS assay to identify small molecule antagonists of the estrogen receptor alpha (ER-alpha) signaling pathway using the BG1 cell line in the presence of 0.1 nM 17-beta-estradiol (AID 1259244). Also: nearly all actives have a fitted effect of over 50% in size. Also: potency is read from the fitted curve at half-maximal effect. In outline: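 Seeding of stripped-serum-adapted VM7Luc4E2 cells, 24 h attachment, compound transfer, then 0.1 nM final 17beta-estradiol; after 22 h incubation, ONE-Glo reagent and luminescence reading.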
Estrogen receptor (Homo sapiens), sequence (P03372 whole entry, looked up): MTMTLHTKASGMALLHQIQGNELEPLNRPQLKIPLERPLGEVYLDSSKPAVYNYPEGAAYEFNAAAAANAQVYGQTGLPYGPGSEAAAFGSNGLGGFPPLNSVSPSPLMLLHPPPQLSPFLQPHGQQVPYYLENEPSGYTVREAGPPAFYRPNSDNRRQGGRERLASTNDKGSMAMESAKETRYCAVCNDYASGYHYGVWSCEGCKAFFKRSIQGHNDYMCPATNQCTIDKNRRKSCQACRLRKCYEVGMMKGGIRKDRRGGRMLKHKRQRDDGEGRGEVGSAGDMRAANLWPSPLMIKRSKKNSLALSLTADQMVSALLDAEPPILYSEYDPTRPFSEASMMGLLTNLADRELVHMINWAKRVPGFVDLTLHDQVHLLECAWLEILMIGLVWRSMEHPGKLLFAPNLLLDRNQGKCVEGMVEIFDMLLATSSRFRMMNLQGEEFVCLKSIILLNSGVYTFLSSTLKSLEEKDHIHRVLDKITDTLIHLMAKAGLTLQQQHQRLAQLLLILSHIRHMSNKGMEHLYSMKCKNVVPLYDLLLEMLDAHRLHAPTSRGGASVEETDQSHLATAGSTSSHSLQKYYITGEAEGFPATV

Assay [3] in a line: qHTS assay to identify small molecule phospholipidosis (PLD) inducers (AID 1259344; active = well fitted curve in the direction sought with a large enough effect; an effect the other way counts as inactive or inconclusive; also: potency is read from the fitted curve at half-maximal effect). In outline: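 Image-based: LipidTOX Red pit count/intensity per well and per cell; HepG2, 24 h compound at 37 C, PFA fixation, Hoechst counterstain.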
The nature of assay [4]: qHTS assay to identify small molecule HDAC inhibitors (AID 1259364). Also: potency is read from the fitted curve at half-maximal effect.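 Also: wild-type HCT-116 cells with endogenous class I/II HDAC activity; nearly all actives have a fitted effect of over 45% in size.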 In outline: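 After a 2 hr compound incubation (37C, 5% CO2), HCT-116 cells seeded at 1,500/well the day before received HDAC-Glo reagent; signal read as luminescence after 30 min at room temperature.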
Assay [5] in a line: qHTS assay to identify small molecule HDAC inhibitors - cell viability counter screen (AID 1259365). Also: nearly all actives have a fitted effect of over 50% in size. Also: potency is read from the fitted curve at half-maximal effect. Summed up:
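Cytotoxicity was gauged in wild-type HCT-116 cells after a brief 2hr treatment with DMSO-dissolved compounds at 37C and 5% CO2, using CellTiter-Glo luminescence developed for 30min at room temperature.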

Assay [6] can be described thus: qHTS assay to identify small molecule agonists of the sonic hedgehog signaling (Shh) pathway - cell viability counter screen (AID 1259366). Also: nearly all actives have a fitted effect of over 50% in size. Also: potency is read from the fitted curve at half-maximal effect. Summed up: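 Stable Gli1-Luc NIH/3T3 clone, 2,000 cells/well. Compound exposure 24hr at 37C. Read-out: CellTiter-Fluor fluorescence.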
Assay [7] is described as follows: qHTS assay to identify small molecule antagonists of the sonic hedgehog signaling (Shh) pathway - cell viability counter screen (AID 1259367). Also: nearly all actives have a fitted effect of over 55% in size. Also: potency is read from the fitted curve at half-maximal effect. Summed up: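 Tox21 library chemicals were tested on a Gli1-Luc NIH/3T3 clone (2,000 cells/well) stimulated by conditioned medium; viability was quantified as fluorescence from CellTiter-Fluor reagent added at 23 hr.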
Assay [8] in a line: qHTS assay to identify small molecule agonists of the sonic hedgehog signaling (Shh) pathway (AID 1259368; calls by dose curve;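 also: NIH/3T3-derived 3T3Gli1-Luc cells carrying a stable Gli1-driven firefly luciferase reporter; series mostly up to about 92 µM; nearly all actives have a fitted effect of over 15% in size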). In outline: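 Stable NIH/3T3 Gli1-Luc reporter clone; 24 hr cpd exposure after a 4 hr settling period; luminescence endpoint.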
Assay [9] can be described thus: qHTS assay to identify small molecule antagonists of the androgen receptor (AR) signaling pathway using the MDA cell line in the presence of 0.5 nM R1881 - cell viability counter screen (AID 1259242). Also: nearly all actives have a fitted effect of over 45% in size. Also: potency is read from the fitted curve at half-maximal effect. In outline: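 Human breast carcinoma MDA-kb2 cells, cultured without CO2, receive compounds alongside 0.5 nM (final) R1881 agonist. After 16 hr at 37C, viability is taken as live-cell protease signal.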

In assay [10] the target is Androgen receptor (Homo sapiens) (UniProt P10275). The experiment in a line: qHTS assay to identify small molecule antagonists of the androgen receptor (AR) signaling pathway using the MDA cell line in the presence of 0.5 nM R1881 (AID 1259243). Also: nearly all actives have a fitted effect of over 50% in size. Also: potency is read from the fitted curve at half-maximal effect. Summed up: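 Cells: MDA-kb2 (MMTV-luc). Stimulus: 0.5 nM R1881. Time: 16 hr, 37C, no CO2. Detection: ONE-Glo luminescence after 30 min at RT.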
Androgen receptor (Homo sapiens), sequence (P10275 whole entry, looked up): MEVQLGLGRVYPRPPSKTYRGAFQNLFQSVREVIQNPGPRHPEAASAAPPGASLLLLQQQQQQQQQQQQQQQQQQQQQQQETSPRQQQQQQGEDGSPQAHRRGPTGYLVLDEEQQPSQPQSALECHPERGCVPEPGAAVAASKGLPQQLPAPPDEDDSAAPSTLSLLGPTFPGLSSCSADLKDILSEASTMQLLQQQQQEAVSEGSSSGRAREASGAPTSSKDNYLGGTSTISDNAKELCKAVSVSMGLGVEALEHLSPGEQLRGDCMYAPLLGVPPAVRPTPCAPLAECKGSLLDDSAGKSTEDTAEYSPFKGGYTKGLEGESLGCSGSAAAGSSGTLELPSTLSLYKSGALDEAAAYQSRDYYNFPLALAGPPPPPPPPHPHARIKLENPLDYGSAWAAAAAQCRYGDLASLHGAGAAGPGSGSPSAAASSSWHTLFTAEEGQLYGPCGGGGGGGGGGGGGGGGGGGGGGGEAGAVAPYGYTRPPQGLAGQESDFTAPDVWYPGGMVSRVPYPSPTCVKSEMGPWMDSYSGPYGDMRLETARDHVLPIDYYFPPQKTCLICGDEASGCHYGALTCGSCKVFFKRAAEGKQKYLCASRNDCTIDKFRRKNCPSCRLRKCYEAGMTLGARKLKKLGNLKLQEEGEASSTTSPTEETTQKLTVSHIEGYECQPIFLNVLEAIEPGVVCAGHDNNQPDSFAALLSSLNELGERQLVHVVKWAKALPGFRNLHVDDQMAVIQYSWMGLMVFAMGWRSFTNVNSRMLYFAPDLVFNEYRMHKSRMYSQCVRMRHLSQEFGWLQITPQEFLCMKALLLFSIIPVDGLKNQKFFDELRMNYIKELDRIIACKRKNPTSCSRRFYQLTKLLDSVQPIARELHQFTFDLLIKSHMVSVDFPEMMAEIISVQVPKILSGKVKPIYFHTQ

Molecules are shown by their SMILES. Where “and” joins values, the source holds several entries; their conditions need not be identical. Equal entries are not always repeated. Inconclusive results are not listed. The source holds several records for some structures; these can differ, active in one and inactive in another. Calls of active or inactive are those of the source. Unless noted, calls follow the shape of the dose curve; as a rule, active = well fitted curve in the direction sought with a large enough effect in the repeat runs; inconclusive = weak or mixed curves; inactive = no such curve, though single readings can be large; an effect the other way counts as inactive or inconclusive.

`Cc1cc2c(OCC(CNC(C)(C)C)OC(=O)c3ccccc3)cccc2[nH]1` (stereo unspecified): the Potency result in assay [1], in assay [2], in assay [3], in assay [4], in [5] and in [6] was “inactive” throughout. Also, the Potency entry in assay [7] and in [8] was “inactive” throughout.

Consider `CC(C)c1nc(CN(C)C(=O)N[C@H](C(=O)N[C@@H](Cc2ccccc2)C[C@H](O)[C@H](Cc2ccccc2)NC(=O)OCc2cncs2)C(C)C)cs1`, for which the Potency entry in assay [9], in assay [2], in assay [4], in assay [5] and in [8] was “inactive” throughout. In addition, the Potency entry in assay [3] was “inactive and 10 µM (active)”; in assay [6], 6.68 µM (active); in assay [7], 7.5 µM (active).

As for `C[C@@H]1CN(CCCn2c3ccccc3c3ccccc32)C[C@H](C)N1`, the Potency result in [1], in [4], in [5] and in [8] was “inactive” each time. Also, the Potency in assay [3] is 10 µM (active); in assay [6], 33.5 µM (active); in [7], 33.5 µM (active).

Turning to `CCC(OCCCOC)OC(C)=O` (stereo unspecified), the Potency entry in assay [1], in assay [9], in [5], in [6], in assay [7] and in [8] was “inactive” each time.

Consider `CC(C)(c1ccccc1)c1ccccc1`, for which the Potency entry in assay [1], in assay [9], in assay [5], in assay [6], in assay [7] and in [8] was “inactive” throughout.

`CCCCCCCCN`: the Potency entry in assay [1], in assay [9], in [5], in assay [6], in [7] and in assay [8] was “inactive” in each case.

With `C[C@]12CC[C@@H]3c4ccc(O)cc4CC[C@H]3[C@@H]1CC[C@@H]2OC(=O)CCC1CCCC1`, the Potency result in assay [9], in [2], in assay [3], in [4], in [5] and in assay [7] was “inactive” throughout. Further, the Potency result in assay [8] is “inactive”. Also, the Potency in assay [6] was 54.5 µM (active).

Consider `CN1C(=O)OC(C)(C)C1=O`, for which the Potency result in [9], in [2], in assay [3], in [5], in assay [6] and in [7] was “inactive” in each case.

For the molecule `COc1ccccc1Oc1c(NS(=O)(=O)c2ccc(C(C)(C)C)cc2)nc(-c2ncccn2)nc1OCCO`, the Potency entry in assay [9], in assay [2], in assay [3], in assay [4], in [5] and in assay [6] was “inactive” throughout. The Potency entry in assay [8] is “inactive”. The Potency in [7] is 26.6 µM (active).

For the molecule `OCCOCC#CCOCCO`, the Potency entry in assay [9], in assay [2], in assay [4], in assay [5], in assay [6] and in assay [7] was “inactive” in each case. The Potency result in assay [8] is “inactive”.

With `Oc1cccc(O)c1O`, the Potency entry in assay [9], in assay [2], in [3], in [4], in [5] and in [8] was “inactive” throughout. The Potency in assay [7] is 48.1 µM (active).

Regarding `CCCCCCC(C)(C)C(=O)O`, the Potency result in assay [9], in assay [10], in assay [2], in assay [4], in assay [5] and in assay [6] was “inactive” in each case. For the same molecule, the Potency result in assay [7] and in [8] was “inactive” throughout.

For the molecule `O=C1c2ccccc2C(=O)C1(O)O`, the Potency result in [1], in assay [9] and in assay [4] was “inactive” each time. The Potency in assay [7] is 54.8 µM (active).

Turning to `COc1ccccc1N1CCN(CCCCNC(=O)c2ccc(-c3ccc(C(C)=O)cc3)cc2)CC1`, the Potency result in assay [1], in [4], in assay [5], in assay [6], in [7] and in assay [8] was “inactive” throughout.

Turning to `O=[N+]([O-])c1ccc(O/N=C/c2cc(Br)c(O)c(Br)c2)c([N+](=O)[O-])c1`, the Potency in assay [1] is 24.2 µM (active); in assay [2], 30.5 µM (active). Besides, the Potency result in assay [5] and in [8] was “inactive” each time.

With `CCOc1ccc(Cc2nccc3cc(OCC)c(OCC)cc23)cc1OCC`, the Potency entry in assay [1], in [3], in assay [4], in assay [5], in assay [6] and in assay [7] was “inactive” each time. Moreover, the Potency entry in [8] is “inactive”. Moreover, the Potency is 10.6 µM (active) in assay [10] and 8.41 µM (active) in assay [2].

For `c1cc(N(CC2CO2)CC2CO2)ccc1Cc1ccc(N(CC2CO2)CC2CO2)cc1` (stereo unspecified), the Potency entry in assay [9] and in assay [5] was “inactive” each time. Also, the Potency in assay [10] is 27.3 µM (active); in assay [6] it was 54.5 µM (active); in assay [7], 54.5 µM (active).

With `COC(=O)c1nc(Cl)c(Cl)nc1N`, the Potency result in assay [1], in assay [5] and in [8] was “inactive” throughout. The Potency in assay [6] is 10.6 µM (active); in assay [7], 5.31 µM (active).

In the case of `C=C/C(C)=C/C/C=C(\C)CCC=C(C)C`, the Potency entry in [9], in assay [2], in [4], in assay [5], in [6] and in assay [7] was “inactive” each time. For the same molecule, the Potency entry in assay [8] is “inactive”.

Turning to `O=C1c2ccccc2C(=O)C1c1nc2ccccc2c(Br)c1O`, the Potency result in [1], in assay [2], in assay [5], in [6], in assay [7] and in [8] was “inactive” throughout. Besides, in assay [4], the Potency was 27.3 µM (active).

`Oc1cc2c(cc1O)[C@H]1c3ccc(O)c(O)c3OC[C@@]1(O)C2`: the Potency in assay [1] was 27.6 µM (active); in [4] it was 55.1 µM (active); in [6], 27.6 µM (active); in assay [7], 27.6 µM (active). Moreover, the Potency result in assay [5] and in assay [8] was “inactive” throughout.

`CCCC(C(=O)OCCN(CC)CC)(c1ccccc1)c1ccccc1`: the Potency entry in [1], in [2], in [4], in [5], in assay [7] and in assay [8] was “inactive” each time.

For the molecule `Nc1nnc(-c2ccc([N+](=O)[O-])o2)o1`, the Potency in assay [1] was 61.1 µM (active); in assay [2], 54.5 µM (active); in assay [7] it was 27.3 µM (active). For the same molecule, the Potency entry in assay [4], in [5] and in assay [8] was “inactive” in each case.

Regarding `CC(C)COCC(CN(Cc1ccccc1)c1ccccc1)N1CCCC1` (stereo unspecified), the Potency in assay [9] and in assay [2] was 29.8 µM (active) throughout. Further, the Potency result in assay [3], in assay [4], in assay [5] and in [8] was “inactive” throughout.

Turning to `c1ccc(C[n+]2cccc3ccccc32)cc1`, the Potency entry in [1], in assay [4], in assay [5], in [6] and in assay [8] was “inactive” each time. For the same molecule, in assay [2], the Potency was 27.3 µM (active).

As to `CC1=C(CC=O)C(C)(C)CCC1`, the Potency result in assay [1], in [9], in [5], in assay [6], in [7] and in assay [8] was “inactive” in each case.

In the case of `CCCCOc1ccc(OCCCN2CCOCC2)cc1`, the Potency entry in assay [9], in [2], in assay [3], in [4], in [5] and in assay [6] was “inactive” in each case. Also, the Potency result in assay [7] and in assay [8] was “inactive” throughout.

`CC(=O)NC1(c2cccc(F)c2)CCN(CC[C@@]2(c3ccc(Cl)c(Cl)c3)CN(c3ccccc3)C(=O)CO2)CC1`: the Potency entry in assay [1], in assay [9], in assay [5] and in assay [8] was “inactive” throughout. Also, in assay [6], the Potency was 24.4 µM (active).

With `C1COC1`, the Potency result in assay [9], in assay [10], in [2], in [5], in assay [6] and in assay [7] was “inactive” throughout. Moreover, in [8], the Potency entry is “inactive”.

As to `C[C@H]1c2cccc(O)c2C(O)=C2C(=O)[C@]3(O)C(O)=C(C(N)=O)C(=O)[C@@H](N(C)C)[C@@H]3[C@@H](O)[C@@H]21`, the Potency entry in [9], in assay [10], in assay [2], in assay [3], in assay [4] and in assay [5] was “inactive” in each case. Besides, the Potency result in assay [8] was “inactive”.

On to `CC(=O)OCCN(CCOC(C)=O)c1ccc(N=Nc2ccc([N+](=O)[O-])cc2C#N)cc1`, for which the Potency is 54.5 µM (active) in assay [9]; 27.3 µM (active) in assay [4]; 24.3 µM (active) in [5]; 48.6 µM (active) in assay [6]; 54.5 µM (active) in [7]. Besides, the Potency result in assay [8] is “inactive”.

In the case of `CC(CC1c2ccccc2CCc2ccccc21)CN(C)C` (stereo unspecified), the Potency entry in assay [4], in assay [5], in assay [6], in [7] and in [8] was “inactive” throughout.

Turning to `CCCCN(CCCC)C(C(N)=O)c1ccc(OC)cc1` (stereo unspecified), the Potency result in assay [9], in assay [2], in [4], in assay [5], in [6] and in assay [7] was “inactive” each time. Also, the Potency entry in assay [8] is “inactive”.

With `O=[N+]([O-])c1ccc(Nc2ccc(Nc3ccccc3)c(S(=O)(=O)O)c2)c([N+](=O)[O-])c1`, the Potency entry in [4], in [5] and in assay [8] was “inactive” throughout.

The values above are taken from PubChem BioAssay (Tox21).
